Assay results reported in PubChem BioAssay (NCATS).
Results filed as inconclusive are left out. The source made the active and inactive calls. Unless noted, calls follow the shape of the dose curve; as a rule, active = well fitted curve in the direction sought with a large enough effect; inconclusive = small, poorly fitted or top-dose-only effect, or another doubt; inactive = no such curve, though single readings can be large; an effect the other way counts as inactive or inconclusive.

Tested on: not listed separately
Experiment: Validation screen for small molecules that induce genotoxicity in human embryonic kidney (HEK293T) cells expressing luciferase-tagged ELG1 (AID 493106); also: 0% is about no effect
Settings: luminescence; series mostly up to 46.1 µM; activity change, positive = ELG1 induction: at the top concentration
Procedure, shortened: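 In this validation screen, increased ELG1-luciferase signal flags compounds causing genetic stress. HEK293T reporter cells are treated 16 hr (37 °C, 5% CO2), developed with ONE-Glo for 30 min at room temperature, and imaged on a CCD-based reader.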

Compound	activity change, positive = ELG1 induction
CCCc1c(-c2ccc(O)cc2)nn(-c2ccc(O)cc2)c1-c1ccc(O)cc1	-12.4% (inactive)
CSC(=N)N	-4.88% (inactive)
CC(C)[C@@H]1CC[C@@H](C)C[C@@H]1P(=O)(c1ccccc1)c1ccccc1	-9.33% (inactive)
Fc1ccc(CN(C2=NCCN2)c2c(Cl)cccc2Cl)cc1	-13.4% (inactive)
N[C@H](C(=O)O)[C@H]1C[C@@H]1C(=O)O	-5.06% (inactive)
CC1=C(/C=C/C(C)=C/C=C/C(C)=C\C(=O)O)C(C)(C)CCC1	-0.301% (inactive)
COc1cc(CNC(=O)CCCCCCC(C)C)ccc1O	-1.35% (inactive)
C=CCN1CCc2cc(O)c(O)cc2C(c2ccccc2)C1 (configuration not stated)	-3.4% (inactive)
C=CCN1CCc2c(cc(O)c(O)c2Br)[C@@H](c2ccccc2)C1	-0.211% (inactive)
Nc1nc2[nH]c(=O)cnc2c(=O)[nH]1	1.14% (inactive)
COc1ccc(CCn2nnnc2C2(c3ccc(C)cc3)CC2)cc1	-10.4% (inactive)
Nc1ncnc2c1nc(Br)n2C1OC2COP(=O)(O)O[C@@H]2C1O (some centres not stated)	5.51% (inactive)
Oc1ccc(/C=C/c2ccc(/C=C/c3ccc(O)cc3)c(Br)c2)cc1	-0.782% (inactive)
O[Si](CCCN1CCCCC1)(c1ccc(F)cc1)C1CCCCC1 (configuration not stated)	-10.4% (inactive)
N=S(=O)(O)Cc1noc2ccccc12	-5.45% (inactive)
CC(N)(Cc1ccc(O)c(O)c1)C(=O)O (configuration not stated)	-4.69% (inactive)

Biological target: ATPase family AAA domain-containing protein 5 (Homo sapiens) (UniProt Q96QE3)
Sequence (Q96QE3 whole entry, looked up, the tested form may be a part): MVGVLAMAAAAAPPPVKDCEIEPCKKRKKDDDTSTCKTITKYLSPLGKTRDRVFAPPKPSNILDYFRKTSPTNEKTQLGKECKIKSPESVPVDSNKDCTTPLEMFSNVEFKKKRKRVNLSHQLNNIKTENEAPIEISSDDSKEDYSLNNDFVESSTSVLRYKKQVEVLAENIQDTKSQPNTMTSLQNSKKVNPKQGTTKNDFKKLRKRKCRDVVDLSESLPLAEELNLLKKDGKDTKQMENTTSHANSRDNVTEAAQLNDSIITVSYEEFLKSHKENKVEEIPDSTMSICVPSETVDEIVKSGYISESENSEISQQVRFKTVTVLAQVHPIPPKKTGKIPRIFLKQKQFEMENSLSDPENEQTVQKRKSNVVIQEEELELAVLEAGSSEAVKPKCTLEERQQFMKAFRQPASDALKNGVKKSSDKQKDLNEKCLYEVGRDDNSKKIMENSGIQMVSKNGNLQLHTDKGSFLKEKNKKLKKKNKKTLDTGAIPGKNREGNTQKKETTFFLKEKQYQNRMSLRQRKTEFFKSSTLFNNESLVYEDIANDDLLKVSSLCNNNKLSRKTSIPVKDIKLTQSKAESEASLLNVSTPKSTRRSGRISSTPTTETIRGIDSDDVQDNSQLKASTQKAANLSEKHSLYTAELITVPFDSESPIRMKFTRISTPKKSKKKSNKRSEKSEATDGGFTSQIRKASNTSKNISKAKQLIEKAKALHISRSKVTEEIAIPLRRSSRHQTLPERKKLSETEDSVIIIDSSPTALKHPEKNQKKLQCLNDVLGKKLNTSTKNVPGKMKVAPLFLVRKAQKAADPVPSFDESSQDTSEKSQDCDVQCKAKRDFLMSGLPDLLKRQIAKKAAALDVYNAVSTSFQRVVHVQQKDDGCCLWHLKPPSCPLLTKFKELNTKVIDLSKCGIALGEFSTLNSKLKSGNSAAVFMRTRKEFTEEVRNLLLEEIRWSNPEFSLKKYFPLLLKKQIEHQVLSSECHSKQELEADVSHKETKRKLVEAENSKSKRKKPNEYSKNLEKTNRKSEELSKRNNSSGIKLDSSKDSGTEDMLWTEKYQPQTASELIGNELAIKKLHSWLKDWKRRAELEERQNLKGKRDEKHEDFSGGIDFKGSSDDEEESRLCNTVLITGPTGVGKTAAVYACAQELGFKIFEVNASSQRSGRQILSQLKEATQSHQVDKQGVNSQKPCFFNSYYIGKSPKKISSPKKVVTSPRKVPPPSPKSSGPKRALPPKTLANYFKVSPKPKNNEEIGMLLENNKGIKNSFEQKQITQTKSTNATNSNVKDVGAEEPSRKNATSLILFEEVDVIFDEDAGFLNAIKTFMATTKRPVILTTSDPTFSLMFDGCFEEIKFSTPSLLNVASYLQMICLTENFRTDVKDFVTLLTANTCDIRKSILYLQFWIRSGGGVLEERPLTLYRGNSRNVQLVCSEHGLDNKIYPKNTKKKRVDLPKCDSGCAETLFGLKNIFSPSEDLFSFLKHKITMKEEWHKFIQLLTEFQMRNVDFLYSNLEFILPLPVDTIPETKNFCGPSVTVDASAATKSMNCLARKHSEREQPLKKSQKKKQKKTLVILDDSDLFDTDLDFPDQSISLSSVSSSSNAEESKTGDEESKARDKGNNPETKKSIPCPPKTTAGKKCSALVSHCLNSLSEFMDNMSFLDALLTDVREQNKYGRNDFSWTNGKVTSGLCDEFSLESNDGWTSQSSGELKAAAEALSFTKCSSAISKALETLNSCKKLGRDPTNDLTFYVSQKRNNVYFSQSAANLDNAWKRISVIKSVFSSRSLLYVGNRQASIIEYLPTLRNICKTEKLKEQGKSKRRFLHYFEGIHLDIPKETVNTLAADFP
Experiment: Validation screen for small molecules that inhibit ELG1-dependent DNA repair in human embryonic kidney (HEK293T) cells expressing luciferase-tagged ELG1 (AID 493107); also: nearly all actives have a fitted effect of over 70% in size; also: potency is read from the fitted curve at half-maximal effect;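 as to activity change, negative = decrease: cells co-treated with the DNA-damaging agent 5-fluorouridine alongside compound; % is scaled to controls: 0 for no effect and ±100 for the full control effect; inhibitors lower the ELG1-luciferase luminescence signal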
Settings: HEK293T ELG1-luciferase level, luminescence, 5-fluorouridine co-treatment, 16 h; series mostly up to 46.1 µM; activity change, negative = decrease: at the top concentration
Procedure, shortened: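 Compounds reducing 5-fluorouridine-driven ELG1-luciferase signal in HEK293T cells were scored; exposure lasted 16 hr at 37 °C with luminescence detected via ONE-Glo.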

Compound	activity change, negative = decrease	Potency
CCCCCC(O)CCCC(=O)O (configuration not stated)	0.973% (inactive)	
Cn1c(=O)[nH]c2ncn(C)c2c1=O	-0.0209% (inactive)	
CCCn1c(=O)c(C)cn2nc(N)nc12	16.6% (inactive)	
CCCCCCCCCC(=O)NC(CN1CCOCC1)[C@H](O)c1ccccc1 (some centres not stated)	0.666% (inactive)	
Nc1ccc2c3c(cccc13)C(=O)NC2=O	14.4% (inactive)	
Cc1cc(Cn2cnc3c2C[C@@H](C(=O)O)N(C(=O)C(c2ccccc2)c2ccccc2)C3)ccc1N	17.5% (inactive)	
CN1CC(O)C(O)C(O)C1CO (configuration not stated)	-0.188% (inactive)	
NCCNS(=O)(=O)c1cccc2c(Cl)cccc12	-24.6% (inactive)	
CC#CCOC(=O)c1c(C)nc2sc3c(c2c1N)CCC(O)C3 (configuration not stated)	-11.3% (inactive)	
Cc1nc2n(c(=O)c1CCN1CCC(c3noc4cc(F)ccc34)CC1)CCCC2O (configuration not stated)	12.4% (inactive)	
CC(=O)SC1CC2=CC(=O)CC[C@]2(C)C2CC[C@@]3(C)C(CC[C@@]34CCC(=O)O4)C12 (some centres not stated)		7.3 µM (active)
N[C@H](C(=O)O)[C@H](Cc1ccccc1)C(=O)O	23.3% (inactive)	
CCCc1c(-c2ccc(O)cc2)nn(-c2ccc(O)cc2)c1-c1ccc(O)cc1	-17.1% (inactive)	
CSC(=N)N	4.75% (inactive)	
CC(C)[C@@H]1CC[C@@H](C)C[C@@H]1P(=O)(c1ccccc1)c1ccccc1	12.9% (inactive)	
COc1cc(CNC(=O)CCCCCCC(C)C)ccc1O	24.1% (inactive)	
CN1C2CCC1CC(OC(c1ccccc1)c1ccccc1)C2 (configuration not stated)	-11.2% (inactive)	
C=CCN1CCc2cc(O)c(O)cc2C(c2ccccc2)C1 (configuration not stated)	8.24% (inactive)	
Nc1nc2[nH]c(=O)cnc2c(=O)[nH]1	31% (inactive)	
COc1ccc(CCn2nnnc2C2(c3ccc(C)cc3)CC2)cc1	-27% (inactive)	
Nc1ncnc2c1nc(Br)n2C1OC2COP(=O)(O)O[C@@H]2C1O (some centres not stated)	3.07% (inactive)	
Oc1ccc(/C=C/c2ccc(/C=C/c3ccc(O)cc3)c(Br)c2)cc1	-3.56% (inactive)	
CC(O)C(O)[C@H]1CNc2nc(N)[nH]c(=O)c2N1 (some centres not stated)	-8.5% (inactive)	
O[Si](CCCN1CCCCC1)(c1ccc(F)cc1)C1CCCCC1 (configuration not stated)	0.104% (inactive)	
N=S(=O)(O)Cc1noc2ccccc12	8.7% (inactive)	
CC(N)(Cc1ccc(O)c(O)c1)C(=O)O (configuration not stated)	14.4% (inactive)	

Biological target: Thyrotropin-releasing hormone receptor (Homo sapiens) (UniProt P34981)
Sequence (P34981 whole entry, looked up): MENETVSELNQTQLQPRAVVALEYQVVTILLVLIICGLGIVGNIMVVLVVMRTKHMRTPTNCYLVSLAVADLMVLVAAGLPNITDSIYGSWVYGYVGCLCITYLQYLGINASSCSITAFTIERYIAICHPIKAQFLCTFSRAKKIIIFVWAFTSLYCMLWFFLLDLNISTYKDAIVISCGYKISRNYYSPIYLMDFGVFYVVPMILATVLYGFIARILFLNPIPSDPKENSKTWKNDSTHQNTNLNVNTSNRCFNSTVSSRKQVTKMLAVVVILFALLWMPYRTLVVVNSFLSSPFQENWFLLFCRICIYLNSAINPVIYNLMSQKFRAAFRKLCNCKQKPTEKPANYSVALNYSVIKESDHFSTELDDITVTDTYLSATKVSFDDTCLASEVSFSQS
Experiment: qHTS for Small Molecule Agonists and Allosteric Enhancers of Human TRH Receptor: Validation Screen for Agonists (AID 493127;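 active = calcium activation more than 3 SD above the typical response in the agonist read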;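 also: intracellular calcium rise by fluo-8 fluorescence before TRH EC20 addition; 0% is about no effect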)
Settings: TRH receptor agonist cell assay; at 2 µM; stronger effect = higher value
Procedure, shortened: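 Kinetic fluorescence assay of agonist-induced calcium release: overnight-plated TRHR cells, room-temperature fluo-8 loading, baseline then compound addition with per-second reads.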

Compound	activation
CNC(=O)c1cc2c(cn1)[nH]c1ccccc12	0.75% (inactive)
O=C1Nc2ccc(I)cc2/C1=C/c1cc(Br)c(O)c(Br)c1	8.19% (inactive)
O=S(=O)(c1cccc2c(Cl)cccc12)N1CCCNCC1	1.56% (inactive)
N#CC(C#N)=C(N)/C(C#N)=C/c1ccc(O)cc1	0.25% (inactive)
CCCCCC(O)CCCC(=O)O (configuration not stated)	-0.375% (inactive)
Cn1c(=O)[nH]c2ncn(C)c2c1=O	0.188% (inactive)
CN1CCCC1CCOC(C)(c1ccccc1)c1ccc(Cl)cc1 (configuration not stated)	1.88% (inactive)
CN(C)S(=O)(=O)c1ccc2c(c1)/C(=C/c1cc3c([nH]1)CCCC3)C(=O)N2	26.3% (inactive)
CCCCCCCCCC(=O)NC(CN1CCOCC1)[C@H](O)c1ccccc1 (some centres not stated)	0.812% (inactive)
Nc1ccc2c3c(cccc13)C(=O)NC2=O	87.4% (active)
NCCNS(=O)(=O)c1cccc2c(Cl)cccc12	2.62% (inactive)
CC#CCOC(=O)c1c(C)nc2sc3c(c2c1N)CCC(O)C3 (configuration not stated)	0.438% (inactive)
CCn1c(=O)[nH]c2cc(Cl)c(Cl)cc21	1.69% (inactive)
N#CC(=C(\N)Sc1ccccc1N)/C(C#N)=C(/N)Sc1ccccc1N	2.62% (inactive)
CCCc1c(-c2ccc(O)cc2)nn(-c2ccc(O)cc2)c1-c1ccc(O)cc1	2.12% (inactive)
Fc1ccc(CN(C2=NCCN2)c2c(Cl)cccc2Cl)cc1	1.31% (inactive)
N[C@H](C(=O)O)[C@H]1C[C@@H]1C(=O)O	0.812% (inactive)
CC1=C(/C=C/C(C)=C/C=C/C(C)=C\C(=O)O)C(C)(C)CCC1	0.75% (inactive)
COc1cc(CNC(=O)CCCCCCC(C)C)ccc1O	-5.38% (inactive)
CN1C2CCC1CC(OC(c1ccccc1)c1ccccc1)C2 (configuration not stated)	1.5% (inactive)
C=CCN1CCc2cc(O)c(O)cc2C(c2ccccc2)C1 (configuration not stated)	1.38% (inactive)
C=CCN1CCc2c(cc(O)c(O)c2Br)[C@@H](c2ccccc2)C1	-5.81% (inactive)
Nc1nc2[nH]c(=O)cnc2c(=O)[nH]1	0.312% (inactive)
O[Si](CCCN1CCCCC1)(c1ccc(F)cc1)C1CCCCC1 (configuration not stated)	5.12% (inactive)
CC(N)(Cc1ccc(O)c(O)c1)C(=O)O (configuration not stated)	0% (inactive)
